This passage reports Potency, viability (% of control) and viability, % of control results from PubChem BioAssay (NCATS).

“And” between values parts separate entries of the source, which are not always exact repeats. Equal values may be shown once. Records with an inconclusive call do not appear. Unmarked numbers belong to inactive results. The source made the active and inactive calls. Calls follow the shape of the dose curve; as a rule, active = well fitted cell-killing curve with a large enough effect; inconclusive = small, poorly fitted or top-dose-only effect, or effect the other way; inactive = no such curve, though single readings can be large or run the other way.

The nature of test [1]: Viability qHTS for spleen associated tyrosine kinase inhibitor (SYKi) naive MV4-11 cells (AID 1963823). Also: nearly all actives have a fitted effect of over 40% in size. In outline: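 Cells: MV4-11, SYK inhibitor naive, 500 per well. Treatment: library compounds, 72 hr, 37 C, 5% CO2. Read-out: CellTiter-Glo luminescence after 10 min RT.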
Test [2] can be described thus: Viability qHTS for spleen associated tyrosine kinase inhibitor (SYKi) drug resistant MV4-11 cells (AID 1963824). Also: nearly all actives have a fitted effect of over 35% in size. In outline:
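SYK-inhibitor-resistant MV4-11 AML cells were seeded at 500 per well onto compound and cultured 72 hours (37 °C, 5% CO2). CellTiter-Glo was then added, and after 10 min at room temperature, luminescence gave viability.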
Potency is read from the fitted curve at half-maximal effect.

For the molecule `O=C1NC(=O)C(c2cn3c4c(cccc24)CCC3)C1c1c[nH]c2ccccc12` (centres undefined), the Potency in test [1] and in test [2] was 0.92 µM (active) throughout.
With `Cc1c(NC(=O)c2cc3c(s2)CCCC3)cccc1-c1cn(C)c(=O)c(Nc2ccc(C3C(=O)N(C)CCN3C)cc2)n1` (centres undefined), the Potency in test [1] was 20.6 µM (active) and 20.9 µM (active); in test [2], 7.31 µM (active) and 16.6 µM (active).
For `C[C@@H]1O[C@@H](O[C@@H]2[C@@H](O)[C@H](O[C@H]3[C@H](O[C@H]4CC[C@@]5(C)C(CC[C@]6(C)C5CC=C5[C@@H]7CC(C)(C)CC[C@]7(C(=O)O[C@@H]7O[C@H](CO)[C@@H](O)[C@H](O)[C@H]7O)CC[C@]56C)C4(C)C)O[C@H](C(=O)O)[C@@H](O)[C@@H]3O)OC[C@H]2O)[C@H](O)[C@H](O)[C@H]1O` (some centres undefined), in test [1], the viability (% of control) is 62.1% [at 9.25 µM]. Further, the viability, % of control in test [2] is 87.3% [at 9.25 µM].
Taken in the same sequence, the figures for `C=C(C)[C@@H](C)[C@H]1O[C@]23C[C@]4(CO2)C(CCC2[C@@]5(C)CC[C@H](O[C@@H]6OC[C@H](O)[C@H](O[C@@H]7O[C@H](CO)[C@@H](O)[C@H](O)[C@H]7O)[C@H]6O[C@@H]6O[C@@H](CO)[C@H](O)[C@H]6O)C(C)(C)C5CC[C@]24C)C3[C@@](C)(O)[C@@H]1OC(C)=O` (some centres undefined) were 73.4% [at 9.25 µM] and 92.6% [at 9.25 µM].
With `COc1cc(C(=O)O)ccc1OC1OC(CO)C(O)C(O)C1O` (centres undefined), the Potency entry in test [1] and in test [2] was “inactive” in each case.
Consider `C[C@]12C[C@@H](O)[C@@H]3C[C@@]1(O[C@@H]1O[C@H](CO)[C@@H](O)[C@H](O)[C@H]1O)[C@]3(COC(=O)c1ccccc1)C(=O)O2`, for which the Potency result in test [1] and in test [2] was “inactive” throughout.
Consider `CC1CCC2C(C)(C)C(O)CCC2(C)C12Cc1c(O)cc3c(c1O2)CN(C(CCCN=C(N)N)C(=O)O)C3=O` (centres undefined), for which the values for the Potency in test [1] and in test [2] were 3.17 µM (active) and 5.63 µM (active), respectively.
For `OC[C@H]1O[C@@H](OCCc2ccc(O)cc2)[C@H](O)[C@@H](O)[C@@H]1O` the same measures were “inactive” and “inactive”.
Taken in the same sequence, the figures for `C=C1[C@@H]2CC[C@@]3(C)[C@H](c4ccoc4)OC(=O)C[C@]13O[C@H]1CC(=O)C(C)(C)[C@H](C(O)C(=O)OC)[C@]12C` (some centres undefined) were “inactive” and “inactive”.
Consider `COC(=O)[C@@]1(C)CC[C@]2(C(=O)O[C@@H]3O[C@H](CO)[C@@H](O)[C@H](O)[C@H]3O)CC[C@]3(C)C(=CCC4[C@@]5(C)CC[C@H](O[C@@H]6O[C@H](C(=O)O)[C@@H](O)[C@H](O)[C@H]6O)C(C)(C)C5CC[C@]43C)[C@@H]2C1` (some centres undefined), for which, in test [1], the viability (% of control) is 68.6% [at 9.25 µM]. For the same molecule, the viability, % of control in test [2] is 81.9% [at 9.25 µM].
For `CC(C)C1CCC(CO)=CC1/C=C(\CO)C(=O)OCC1(O)CCC(C(C)C)C2C=C(C(=O)O)COC(=O)C21` (centres undefined), the Potency result in test [1] and in test [2] was “inactive” in each case.
Regarding `CC1CCC2(C(=O)O)CCC3(C)C(=CCC4C5(C)CCC(OC(=O)/C=C/c6ccccc6)C(C)(C)C5CCC43C)C2C1C` (centres undefined), the Potency result in test [1] and in test [2] was “inactive” each time.
As to `CC1CC[C@]2(C(=O)O)CC[C@]3(C(=O)O)C(=CCC4[C@@]5(C)CC[C@H](OC6OC(C)C(O)C(OC7OC(CO)C(O)C(O)C7O)C6O)C(C)(C)C5CC[C@]43C)C2C1C` (some centres undefined), the Potency entry in test [1] and in test [2] was “inactive” each time.
In the case of `C[C@@H]1O[C@@H](O[C@H]2[C@H](O)[C@@H](O[C@@H]3O[C@H](CO)[C@H](O)[C@H](O)[C@H]3O)[C@H](O[C@H]3CC[C@@]4(C)C(CC[C@]5(C)C4CC=C4[C@@H]6CC(C)(C)CC[C@]6(C(=O)O[C@@H]6O[C@H](CO)[C@@H](O)[C@H](O)[C@H]6O)CC[C@]45C)C3(C)C)O[C@@H]2C(=O)O)[C@H](O)[C@H](O)[C@H]1O` (some centres undefined), the viability (% of control) in test [1] is 82.7% [at 9.25 µM]. The viability, % of control in test [2] is 90.8% [at 9.25 µM].
With `CCOC(=O)OCC/C(SC(=O)OCC)=C(\C)N(C=O)Cc1cnc(C)nc1N`, the Potency result in test [1] and in test [2] was “inactive” throughout.
Consider `O=C(c1ccc(-c2ccc(Cl)cc2)o1)N(Cc1ccccn1)c1ccc(N2CCNCC2)cc1`, for which the Potency in test [1] is 13 µM (active); in test [2] it was 9.2 µM (active).
For the molecule `CC1CCC2C(C(=O)O)=CC3C(O)C(C)(C)CC123` (centres undefined), the Potency result in test [1] and in test [2] was “inactive” each time.
Consider `CN(C)C(=O)COC(=O)c1cc(-c2ccc(C3CCNCC3)cc2)c2ccc(-c3ccc(C(F)(F)F)cc3)cc2c1`, for which the Potency in test [1] is 4.61 µM (active); in test [2] it was 5.17 µM (active).
For `C#Cc1cnc2[nH]c(=O)n(C(CC)CC)c2n1` the same measures were “inactive” and “inactive”.
Taken in the same sequence, the figures for `NC(=O)c1cnc(NCCc2ccc(O)c(Cl)c2)nc1NCc1ccccc1` were 0.0231 µM (active) and 0.0259 µM (active).
As for `CC1(C)CC[C@]2(C(=O)O[C@@H]3O[C@H](CO)[C@@H](O)[C@H](O)[C@H]3O)CC[C@]3(C)C(=CCC4[C@@]5(C)CC[C@H](O[C@@H]6O[C@H](C(=O)O)[C@@H](O)[C@H](O[C@@H]7O[C@H](CO)[C@H](O)[C@H](O)[C@H]7O)[C@H]6O)C(C)(C)C5CC[C@]43C)C2C1` (some centres undefined), the viability (% of control) in test [1] is 81.1% [at 9.25 µM]. Besides, the viability, % of control in test [2] was 106% [at 9.25 µM].
On to `COC(=O)C1=C[C@@H](O)[C@@H](O)[C@H](O[C@@H]2O[C@H](CO)[C@@H](O)[C@H](O)[C@H]2OC(=O)/C=C/c2ccccc2)C1`, for which the Potency entry in test [1] and in test [2] was “inactive” throughout.
